Results as given in PubChem BioAssay (EPA / NIEHS).
Calls of active or inactive are those of the source. Rule for the calls: active = hit-call score of the fitted dose curve at least 0.9, where 1 is the maximum; inactive = score below 0.9.

Key:
Settings in all cases: mRNA level, 48 h; actives raise or lower the signal
[1] = read-out: Cytochrome P450 3A4 (Homo sapiens) (UniProt P08684); assay: LTEA_HepaRG_CYP3A4: Life Technologies and Expression Analysis (LTEA) Assay for CYP3A4 using HepaRG (AID 2283487)
Summary of the method: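 CYP3A4 transcript measured by TaqMan qRT-PCR and normalized to three housekeeping genes after 48 h chemical exposure of human HepaRG cells. Top concentration 100 uM, half-log steps, 0.5% DMSO vehicle; gain or loss fitted against DMSO baseline.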

[2] = read-out: DNA damage-inducible transcript 3 (DDIT3), DDIT3 (gene 1649); assay: LTEA_HepaRG_DDIT3: Life Technologies and Expression Analysis (LTEA) Assay for DNA damage-inducible transcript 3 (DDIT3) using HepaRG (AID 2283488)
Summary of the method: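 Eight-point concentration-response (100 uM highest, half-log dilutions) in HepaRG, 48 h, duplicate wells. Endpoint: qRT-PCR mRNA, normalized (ACTB, GAPDH, POLR2A), bidirectional fitting with DMSO as baseline.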

[3] = read-out: Pro-epidermal growth factor (Homo sapiens) (UniProt P01133); assay: LTEA_HepaRG_EGF: Life Technologies and Expression Analysis (LTEA) Assay for Epidermal growth factor (EGF) using HepaRG (AID 2283489)
Summary of the method: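 EGF transcript measured by Fluidigm TaqMan qRT-PCR with three housekeeping genes for normalization, 48 h after dosing HepaRG cultures in duplicate (top 100 uM, half-log steps, 0.5% DMSO vehicle). Gain or loss relative to DMSO fitted.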

[4] = read-out: Early growth response protein 1 (EGR1) transcription factor, EGR1 (gene 1958); assay: LTEA_HepaRG_EGR1: Life Technologies and Expression Analysis (LTEA) Assay for Early growth response protein 1 (EGR1) transcription factor using HepaRG (AID 2283490)
Summary of the method: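 EGR1 expression change in human HepaRG after 48 h chemical exposure, assessed by housekeeping-normalized qRT-PCR; concentration-response up to 100 uM, fitted in both directions against DMSO controls.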

[5] = read-out: Ezrin (EZR), EZR (gene 7430); assay: LTEA_HepaRG_EZR: Life Technologies and Expression Analysis (LTEA) Assay for Ezrin (EZR) using HepaRG (AID 2283491)
Summary of the method: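 HepaRG, 48 h chemical exposure, 8-pt half-log series from 100 uM, 0.5% DMSO vehicle, duplicates. Read-out: EZR mRNA by TaqMan qRT-PCR (Fluidigm array), housekeeping-normalized; bidirectional curve fit vs DMSO baseline.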

[6] = read-out: Cytochrome P450 3A7 (Homo sapiens) (UniProt P24462); assay: LTEA_HepaRG_CYP3A7: Life Technologies and Expression Analysis (LTEA) Assay for CYP3A7 using HepaRG (AID 2283492)
Summary of the method: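 CYP3A7 transcript measured by qRT-PCR (ACTB, GAPDH, POLR2A normalization) after 48 h chemical exposure of HepaRG cells in duplicate. Eight half-log concentrations, maximum 100 uM, 0.5% DMSO vehicle; bidirectional curve fitting against DMSO baseline.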

CYP3A5 (gene 1577) = assay: LTEA_HepaRG_CYP3A5: Life Technologies and Expression Analysis (LTEA) Assay for CYP3A5 using HepaRG (AID 2283493)
Summary of the method: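 Readout was CYP3A5 mRNA by qRT-PCR. HepaRG cultures were exposed for 48 h in serum-free induction medium to chemicals at up to 100 uM, and responses were fitted in both directions relative to DMSO vehicle.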

[7] = read-out: Fatty Acid-Binding Protein 1 (FABP1), FABP1 (gene 2168); assay: LTEA_HepaRG_FABP1: Life Technologies and Expression Analysis (LTEA) Assay for Fatty Acid-Binding Protein 1 (FABP1) using HepaRG (AID 2283494)
Summary of the method: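 Values reflect bidirectional concentration-response fitting of FABP1 mRNA change against 0.5% DMSO controls. Human HepaRG cultures received eight half-log doses (top 100 uM) for 48 h; expression quantified by TaqMan qRT-PCR with housekeeping-gene normalization.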

[8] = read-out: Cytochrome P450 4A22 (Homo sapiens) (UniProt Q5TCH4); assay: LTEA_HepaRG_CYP4A22: Life Technologies and Expression Analysis (LTEA) Assay for Cytochrome P450 4A22 (CYP4A22) using HepaRG (AID 2283495)
Summary of the method: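 Gene expression measured by qRT-PCR against three housekeeping genes (ACTB, GAPDH, POLR2A), with gain or loss fitted relative to 0.5% DMSO vehicle. HepaRG cultures received 48 h chemical treatment, top concentration 100 uM, half-log steps, duplicate wells.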

[9] = read-out: Cytochrome P450 7A1 (Homo sapiens) (UniProt P22680); assay: LTEA_HepaRG_CYP7A1: Life Technologies and Expression Analysis (LTEA) Assay for Cytochrome P450 7A1 (CYP7A1) using HepaRG (AID 2283496)
Summary of the method: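 Using 0.5% DMSO as vehicle and baseline, chemicals were tested in duplicate over an 8-point range from 100 uM on HepaRG cells for 48 h; qRT-PCR signals were normalised to ACTB, GAPDH and POLR2A.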

[10] = read-out: Glutathione S-Transferase (GSTA2), GSTA2 (gene 2939); assay: LTEA_HepaRG_GSTA2: Life Technologies and Expression Analysis (LTEA) Assay for Glutathione S-Transferase (GSTA2) using HepaRG (AID 2283497)
Summary of the method: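 Oxidative-stress marker GSTA2 is quantified by TaqMan qRT-PCR in HepaRG cultures treated 48 h across an eight-point range to 100 uM. Expression is normalized to endogenous controls and compared with 0.5% DMSO vehicle.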

[11] = read-out: Glutamate-cysteine ligase catalytic (GCLC), GCLC (gene 2729); assay: LTEA_HepaRG_GCLC: Life Technologies and Expression Analysis (LTEA) Assay for Glutamate-cysteine ligase catalytic (GCLC) using HepaRG (AID 2283498)
Summary of the method: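 Oxidative-stress marker GCLC is measured as mRNA change in human HepaRG liver cells after 48 h chemical treatment in 0.5% DMSO, eight concentrations from 100 uM. Activity is fitted bidirectionally against vehicle.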

[12] = read-out: growth arrest and DNA damage 45 (GADD45G), GADD45G (gene 10912); assay: LTEA_HepaRG_GADD45G: Life Technologies and Expression Analysis (LTEA) Assay for growth arrest and DNA damage 45 (GADD45G) using HepaRG (AID 2283499)
Summary of the method: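 GADD45G transcript level by qRT-PCR (housekeeping-normalized: ACTB, GAPDH, POLR2A) after 48 h chemical treatment of a single HepaRG lot in serum-free induction medium; eight-point half-log series up to 100 uM in 0.5% DMSO, duplicates, up- or down-regulation scored.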

[13] = read-out: Glutamate-cysteine ligase regulatory (GCLM), GCLM (gene 2730); assay: LTEA_HepaRG_GCLM: Life Technologies and Expression Analysis (LTEA) Assay for Glutamate-cysteine ligase regulatory (GCLM) using HepaRG (AID 2283500)
Summary of the method: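 In this multiplexed HepaRG gene-expression assay, GCLM mRNA change after 48 h treatment (8 concentrations, max 100 uM) was scored against DMSO by bidirectional curve fitting.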

[14] = read-out: Glutathione S-transferase M3 (GSTM3), GSTM3 (gene 2947); assay: LTEA_HepaRG_GSTM3: Life Technologies and Expression Analysis (LTEA) Assay for Glutathione S-transferase M3 (GSTM3) using HepaRG (AID 2283501)
Summary of the method: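 GSTM3 transcript levels came from Fluidigm TaqMan qRT-PCR normalized to three housekeeping genes, fitted in both directions against DMSO. HepaRG cultures received chemicals for 48 h in serum-free induction medium (0.5% DMSO), 8 half-log concentrations up to 100 uM, duplicate.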

[15] = read-out: Heat shock 70 kDa protein 1 (HSPA1A), gene 3303; assay: LTEA_HepaRG_HSPA1A: Life Technologies and Expression Analysis (LTEA) Assay for Heat shock 70 kDa protein 1 (HSPA1A) using HepaRG (AID 2283502)
Summary of the method: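 An oxidative-stress marker readout: HepaRG cells treated 48 h in duplicate with an eight-point series (highest 100 uM) had HSPA1A mRNA quantified by TaqMan qRT-PCR. Activity was fitted in both directions using 0.5% DMSO as baseline.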

[16] = read-out: Hypoxia-inducible factor 1-alpha (Homo sapiens) (UniProt Q16665); assay: LTEA_HepaRG_HIF1A: Life Technologies and Expression Analysis (LTEA) Assay for Hypoxia-inducible factor 1 (HIF1A) Trancription factor using HepaRG (AID 2283503);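 note: HIF1A transcript by TaqMan qRT-PCR normalized to ACTB GAPDH and POLR2A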
Summary of the method: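 Gain- or loss-of-signal HIF1A mRNA changes are fitted against a DMSO baseline. HepaRG cultures receive eight concentrations, highest 100 uM, for 48 h in serum-free induction medium with 0.5% DMSO.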

[17] = read-out: 3-Hydroxy-3-Methylglutaryl-CoA Synthase 2 (HMGCS2), HMGCS2 (gene 3158); assay: LTEA_HepaRG_HMGCS2: Life Technologies and Expression Analysis (LTEA) Assay for 3-Hydroxy-3-Methylglutaryl-CoA Synthase 2 (HMGCS2) using HepaRG (AID 2283504)
Summary of the method: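 Readout is HMGCS2 transcript by qRT-PCR, housekeeping-normalised (ACTB/GAPDH/POLR2A) and fitted bidirectionally against 0.5% DMSO. Differentiated HepaRG cells received chemicals 48 h, duplicate wells, eight half-log concentrations topping at 100 uM.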

HGF (gene 3082) = assay: LTEA_HepaRG_HGF: Life Technologies and Expression Analysis (LTEA) Assay for Hepatocyte Growth Facto (HGF) using HepaRG (AID 2283505)
Summary of the method: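 HGF transcript was quantified by TaqMan qRT-PCR against three housekeeping genes after 48 h treatment of HepaRG cells. Exposure ran in duplicate over eight half-log steps topping at 100 uM in 0.5% DMSO vehicle.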

[18] = read-out: Insulin Like Growth Factor 1 (IGF1), IGF1 (gene 3479); assay: LTEA_HepaRG_IGF1: Life Technologies and Expression Analysis (LTEA) Assay for Insulin Like Growth Factor 1 (IGF1) using HepaRG (AID 2283506)
Summary of the method: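 Endpoint: IGF1 mRNA change by qRT-PCR, housekeeping-normalized, fitted bidirectionally relative to 0.5% DMSO vehicle. Human HepaRG cells were treated 48 h in serum-free induction medium, eight half-log concentrations topping at 100 uM.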

Measured: AC50

Hypoxia-inducible factor 1-alpha (Homo sapiens), sequence (Q16665 whole entry, looked up): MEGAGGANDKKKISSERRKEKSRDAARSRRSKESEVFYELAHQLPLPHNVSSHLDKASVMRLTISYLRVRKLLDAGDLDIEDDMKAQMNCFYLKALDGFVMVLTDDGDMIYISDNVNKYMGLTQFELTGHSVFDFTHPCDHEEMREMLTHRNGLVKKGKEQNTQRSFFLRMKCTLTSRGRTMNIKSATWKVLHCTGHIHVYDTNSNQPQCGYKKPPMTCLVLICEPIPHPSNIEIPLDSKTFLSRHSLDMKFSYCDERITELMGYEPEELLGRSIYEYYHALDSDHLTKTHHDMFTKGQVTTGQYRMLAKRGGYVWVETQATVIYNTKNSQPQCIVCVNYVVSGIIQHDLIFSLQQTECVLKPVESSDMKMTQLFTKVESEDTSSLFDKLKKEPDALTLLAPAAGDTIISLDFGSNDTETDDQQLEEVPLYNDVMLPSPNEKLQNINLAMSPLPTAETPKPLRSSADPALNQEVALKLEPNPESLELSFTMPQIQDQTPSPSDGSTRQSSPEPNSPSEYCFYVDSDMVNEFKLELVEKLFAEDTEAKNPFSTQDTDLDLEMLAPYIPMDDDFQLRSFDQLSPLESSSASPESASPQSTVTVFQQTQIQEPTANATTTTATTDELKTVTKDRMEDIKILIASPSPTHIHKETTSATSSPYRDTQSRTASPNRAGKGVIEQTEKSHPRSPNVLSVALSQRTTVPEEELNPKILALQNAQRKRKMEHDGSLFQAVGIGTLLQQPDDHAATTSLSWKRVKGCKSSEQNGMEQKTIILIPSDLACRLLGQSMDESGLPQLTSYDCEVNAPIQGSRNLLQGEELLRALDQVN
Cytochrome P450 3A4 (Homo sapiens), sequence (P08684 whole entry, looked up): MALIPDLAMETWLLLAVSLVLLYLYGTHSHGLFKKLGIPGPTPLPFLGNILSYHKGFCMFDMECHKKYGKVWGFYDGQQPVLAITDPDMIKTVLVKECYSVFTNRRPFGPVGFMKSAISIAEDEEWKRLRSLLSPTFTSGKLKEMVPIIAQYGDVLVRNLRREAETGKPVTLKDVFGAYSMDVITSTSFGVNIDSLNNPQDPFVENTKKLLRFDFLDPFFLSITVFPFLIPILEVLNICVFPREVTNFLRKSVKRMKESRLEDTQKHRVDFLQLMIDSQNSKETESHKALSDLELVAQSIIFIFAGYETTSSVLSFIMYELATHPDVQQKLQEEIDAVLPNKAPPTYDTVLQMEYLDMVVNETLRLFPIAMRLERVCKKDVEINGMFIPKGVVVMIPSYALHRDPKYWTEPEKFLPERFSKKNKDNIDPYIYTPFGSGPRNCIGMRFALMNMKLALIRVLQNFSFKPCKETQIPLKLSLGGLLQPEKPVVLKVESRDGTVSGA
Cytochrome P450 3A7 (Homo sapiens), sequence (P24462 whole entry, looked up): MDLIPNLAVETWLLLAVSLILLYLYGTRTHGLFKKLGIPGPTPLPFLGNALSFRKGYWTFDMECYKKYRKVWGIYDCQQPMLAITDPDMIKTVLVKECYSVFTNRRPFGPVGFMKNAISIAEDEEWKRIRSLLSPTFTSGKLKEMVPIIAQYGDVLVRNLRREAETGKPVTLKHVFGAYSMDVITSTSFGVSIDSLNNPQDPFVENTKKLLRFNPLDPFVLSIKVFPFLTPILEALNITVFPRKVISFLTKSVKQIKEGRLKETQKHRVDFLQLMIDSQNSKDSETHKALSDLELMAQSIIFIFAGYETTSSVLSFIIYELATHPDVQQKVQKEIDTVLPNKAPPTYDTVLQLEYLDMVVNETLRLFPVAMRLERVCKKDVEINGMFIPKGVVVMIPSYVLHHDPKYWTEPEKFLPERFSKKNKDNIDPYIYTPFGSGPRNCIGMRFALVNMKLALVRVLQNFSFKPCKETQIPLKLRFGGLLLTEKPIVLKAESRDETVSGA

CCC(=O)O[C@H]1CC[C@H]2[C@@H]3CCC4=CC(=O)CC[C@]4(C)[C@H]3CC[C@]12C
active: [7] 19.9 µM | [8] 0.308 µM | [9] 13.1 µM
not listed: [18]
inactive: all other assays above

CCCCCCOC(=O)c1ccccc1C(=O)OCCCCCC
not listed: [8]
inactive: all other assays above

O=C(O)C(F)(F)C(F)(F)C(F)(F)C(F)(F)C(F)(F)F
active: [7] 12 µM | [17] 2.41 µM
not listed: [8]
inactive: all other assays above

Cc1cccc(C)c1N
active: [5] 0.364 µM
not listed: [15] | [18]
inactive: all other assays above

O=NN(c1ccccc1)c1ccccc1
active: [8] 50 µM
not listed: [18]
inactive: all other assays above

N#Cc1ccc(N(CC(N)=O)CC(F)(F)F)cc1C(F)(F)F
active: [7] 2.3 µM | [9] 0.622 µM
not listed: [8]
inactive: all other assays above

Cc1ccccc1CO[C@@H]1C[C@@]2(C(C)C)CC[C@]1(C)O2
active: [1] 23.1 µM | [15] 50 µM
not listed: [18]
inactive: all other assays above

Clc1ccc(C(c2ccccc2Cl)C(Cl)(Cl)Cl)cc1 (configuration not stated)
active: [1] 2.46 µM | [2] 74.6 µM | [4] 11.9 µM | [6] 0.41 µM | [7] 33.9 µM | [9] 15.3 µM | [12] 90 µM | [17] 50 µM
not listed: [8] | [15] | [18]
inactive: all other assays above

Cc1cc(O)ccc1Cl
not listed: [15] | [18]
inactive: all other assays above

Cc1cc(-c2ccc(N)c(C)c2)ccc1N
active: [7] 24.9 µM | [9] 9.92 µM | [12] 26 µM | [17] 19.3 µM
not listed: [8]
inactive: all other assays above

CCOCCOC(C)=O
not listed: [15] | [18]
inactive: all other assays above

O=C(NC(=O)c1cc(F)c(F)cc1Cl)Nc1cc(F)ccc1N1CCC(C(=O)O)CC1
active: [8] 7.84 µM | [9] 6.6 µM | [17] 20.3 µM
not listed: [18]
inactive: all other assays above

CCCCCCCCCc1ccc(O)cc1
active: [7] 50 µM | [8] 31.9 µM | [17] 50 µM
not listed: [18]
inactive: all other assays above
